The values that follow come from PubChem BioAssay (NCATS).

SMILES strings stand for the structures. The source made the active and inactive calls. No rule for the calls is given here.
Potency is read from the fitted curve at half-maximal effect.

This experiment relates to HIV-1 nucleocapsid protein NCp7 (binding to TG oligonucleotide). As to the kind of experiment: HIV Nucleocapsid (AID 346).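 Also: potency is for inhibitors that block NC binding and lower polarization.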 The conditions noted are these: HIV-1 NC / fluorescein-TGTGTGTG probe, fluorescence polarization. Put shortly:
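Fluorescence polarization binding of 100 nM HIV-1 NC to 10 nM fluorescein-labelled TG4xF oligonucleotide. Buffer was Hepes pH 7.5 with 250mM NaCl, 1uM ZnCl2, TCEP and 2-mercaptoethanol. Compounds were incubated 1 hr at room temperature before the read.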
In general terms: Fluorescence polarisation rises when a labelled molecule tumbles more slowly, as on binding a larger partner.
On to `CN(C)c1ncc2nc(-c3ccc(Cl)cc3)c(=O)n(Cc3ccc(F)cc3)c2n1`, for which the Potency is > 4 µM (inactive).

With `O=c1cnc2cnc(N3CCOCC3)nc2n1Cc1ccc(F)cc1`, the Potency is 20.6 µM (inactive).

Turning to `COC(=O)N1CCC2(CCCN(C(=O)Nc3ccccc3)C2)CC1`, the Potency is > 20 µM (inactive).

For `COc1ccc(C(=O)N2CCC3(CC2)CN(c2ccccc2)C3)cc1`, the Potency was > 20 µM (inactive).

On to `Cn1cc(-c2nc3cncnc3n(Cc3ccc(F)cc3)c2=O)c2ccccc21`, for which the Potency was > 20 µM (inactive).

With `Cc1cccc(CNc2cc(-c3ccoc3)ncn2)c1`, the Potency was > 20 µM (inactive).

Consider `COc1ccc(Oc2ncc3nc(-c4ccc(OC)cc4)c(=O)n(Cc4cccs4)c3n2)cc1`, for which the Potency was > 20 µM (inactive).

With `CN(C)C(=O)c1ccc(-c2nccc(NCc3cccnc3)n2)cc1`, the Potency was > 20 µM (inactive).

`O=C(c1ccncc1)N1CCC[C@@]2(CCN(Cc3ccccc3)C2)C1`: the Potency was > 20 µM (inactive).

On to `COc1ccc(-n2c(=O)c(C)nc3cnc(Nc4cccc(OC)c4)nc32)cc1`, for which the Potency is > 20 µM (inactive).

In the case of `N#CCCn1c(=O)c(-c2ccc(F)cc2)nc2cnc(Oc3ccccc3)nc21`, the Potency is > 20 µM (inactive).

With `COc1cccc(-c2cc(NCc3ccc(OC)cc3OC)ncn2)c1`, the Potency is > 20 µM (inactive).

For the compound `N#CCCn1c(=O)c(CCc2ccccc2)nc2cnc(Oc3ccccc3)nc21`, the Potency is > 20 µM (inactive).

In the case of `O=c1c(CCc2ccccc2)nc2cnc(N3CCOCC3)nc2n1C1CC1`, the Potency was > 20 µM (inactive).

Regarding `Cc1noc(C)c1C(=O)N1CCC2(CC1)CN(c1ccccc1)C2`, the Potency was > 20 µM (inactive).

As for `COc1ccccc1-c1ccc2ncnc(NCc3cccnc3)c2c1`, the Potency is > 20 µM (inactive).

As to `Cn1cccc1C(=O)N1CCC2(CC1)CN(C(=O)Nc1ccccc1)C2`, the Potency was > 20 µM (inactive).

Regarding `CN(C)Cc1ccccc1-c1nccc(Nc2ccc(F)cc2)n1`, the Potency was > 20 µM (inactive).

Take `CS(=O)(=O)N1CCC2(CC1)CN(c1ccccn1)C2`: the Potency is > 20 µM (inactive).

On to `O=C(Nc1ccccc1)N1CCCC2(CCN(C(=O)c3cccc(F)c3)CC2)C1`, for which the Potency was > 20 µM (inactive).

For `COc1ccccc1-c1nccc(N2CCN(C)CC2)n1`, the Potency was > 20 µM (inactive).

For `CC(C)CN1CCCC2(CCN(C(=O)c3csnn3)CC2)C1`, the Potency was > 20 µM (inactive).

On to `CCNc1ncc2ncc(=O)n(Cc3ccc(F)cc3)c2n1`, for which the Potency is > 20 µM (inactive).

In the case of `COCCn1c(=O)c(C)nc2cnc(N3CCNCC3)nc21`, the Potency was > 20 µM (inactive).

`CC(C)NC(=O)N1CCCC2(CCN(S(=O)(=O)c3ccccc3)CC2)C1`: the Potency was > 4 µM (inactive).

In the case of `COc1ccc2[nH]cc(CCNc3ccnc(-c4ccccc4C)n3)c2c1`, the Potency is > 20 µM (inactive).

Consider `COc1cccc(-c2nccc(-n3ccnc3)n2)c1`, for which the Potency is > 20 µM (inactive).

For `COc1ccc(C(=O)N2CCC3(CC2)CCN(c2ccccc2)CC3)cc1`, the Potency was > 20 µM (inactive).

`CN(C)Cc1ccccc1-c1ccc2ncnc(N(C)Cc3ccco3)c2c1`: the Potency was > 20 µM (inactive).

On to `CN1CCC2(CC1)CCN(C(=O)c1ccncc1)CC2`, for which the Potency was > 20 µM (inactive).

As for `N#Cc1cccc(-c2cncnc2NCCc2cnc[nH]2)c1`, the Potency is > 20 µM (inactive).

`CCNc1ncc2nc(-c3cccs3)c(=O)n(CCc3ccccc3)c2n1`: the Potency is > 20 µM (inactive).

`COc1ccc(-c2nc3cnc(N4CCOCC4)nc3n(Cc3cccs3)c2=O)cc1`: the Potency was > 20 µM (inactive).

As to `Cn1cccc1C(=O)N1CCC2(CCCN(Cc3nccs3)C2)CC1`, the Potency is > 20 µM (inactive).

For the compound `COCCn1c(=O)c(-c2cc(F)cc(F)c2)nc2cnc(Nc3cccc(OC)c3)nc21`, the Potency was 3.99 µM (active).

As for `CCNc1ncc2nc(-c3ccc(Cl)cc3)c(=O)n(Cc3cccc(OC)c3)c2n1`, the Potency is 14.6 µM (inactive).

As for `COCCn1c(=O)c(-c2cccc(C#N)c2)nc2cnc(OC)nc21`, the Potency is > 20 µM (inactive).

As for `O=C(Oc1ccccc1)N1CCC2(CC1)CN(c1ccccc1)C2`, the Potency was > 20 µM (inactive).

Turning to `O=C(c1cccc(F)c1)N1CCC2(CC1)CN(Cc1ccccc1)C2`, the Potency is > 20 µM (inactive).

Turning to `COCCNc1ncnc2ccc(-c3ccccc3C(F)(F)F)cc12`, the Potency was > 20 µM (inactive).
